HDAC3 inhib: blocks human histone deacetylase 3 | O15379 | recombinant HDAC3, fluorogenic peptide/trypsin coupled, fluorescence | inhibition, % at 8.3 µM | actives 0.15% (n = 320,000); in the data active = inhibition above about 26%, passing the limit was not always enough
PHOSPHO1 block: PHOSPHO1 (human) inhibition; Q8TCT1; recombinant PHOSPHO1, absorbance phosphatase assay; inhibition, % at 13.3 µM; actives 1.1% (n = 290,000); AID 1565; in the data active = inhibition above about 60%
PfM18AAP inh-1: PfM18AAP enzyme inhibition. recombinant PfM18AAP, H-Glu-NHMec fluorogenic cleavage. inhibition, % at 7.35 µM. actives 1.2% (n = 290,000). AID 1822;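 active = inhibition above the campaign mean inhibition over all tested compounds plus 3 SD, cut at about 28% in these data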;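 note: 0% = plate median of test compound wells and 100% = 2 mM ZnCl2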
p97 ATPase inh: human p97 ATPase inhibition | P55072 | recombinant p97 ATPase, Kinase-Glo ATP luminescence, 3 h | inhibition, % at 8 µM | actives 0.42% (n = 220,000); in the data active = inhibition above about 15%;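 note: 0% = DMSO vehicle and 100% = wells lacking enzyme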
G6PDH counter: inhibits Leuconostoc G6PDH, flagging false hits in G6PDH-based assays; actives 0.12% (n = 200,000); AID 1020; inhibition, % at 5 µM; Purified L. mesenteroides G6PDH, diaphorase/resazurin coupled fluorescence, 45 min; in the data active = inhibition above about 50%
UBC9 SUMO inh: blocks human SUMOylation mediated by UBC9; HTRF SUMOylation assay, SAE1/SAE2 + UBC9, in vitro; inhibition, % at 35 µM; actives 0.36% (n = 290,000); AID 2006; in the data active = inhibition above about 50%, passing the limit was not always enough
PfM18AAP inh-2: confirmation of Plasmodium falciparum M18 aspartyl aminopeptidase inhibitors; shares compounds with PfM18AAP inh-1; recombinant PfM18AAP, H-Glu-NHMec fluorogenic cleavage; inhibition, % at 7.35 µM; actives 28% (n = 2,400);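 active = mean inhibition over replicate wells above the hit cutoff set for the earlier primary screen, cut at about 29% in these data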;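 note: 0% = median of test compound wells and 100% = 2 mM ZnCl2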
CTSL1 confirm: Cathepsin L (human) inhibition, confirmation. shares compounds with PfM18AAP inh-1. purified cathepsin L1, Z-Leu-Arg-MCA fluorescence. inhibition, % at 5.96 µM. 2,400 tested, under 10 active. AID 2178;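 active = average inhibition across replicates above the hit cutoff set in the earlier primary screen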;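 note: 0% = median of test compound wells and 100% = Z-Phe-Ala-diazomethylketone 1 µM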
Target sequence (P07711 whole entry, looked up): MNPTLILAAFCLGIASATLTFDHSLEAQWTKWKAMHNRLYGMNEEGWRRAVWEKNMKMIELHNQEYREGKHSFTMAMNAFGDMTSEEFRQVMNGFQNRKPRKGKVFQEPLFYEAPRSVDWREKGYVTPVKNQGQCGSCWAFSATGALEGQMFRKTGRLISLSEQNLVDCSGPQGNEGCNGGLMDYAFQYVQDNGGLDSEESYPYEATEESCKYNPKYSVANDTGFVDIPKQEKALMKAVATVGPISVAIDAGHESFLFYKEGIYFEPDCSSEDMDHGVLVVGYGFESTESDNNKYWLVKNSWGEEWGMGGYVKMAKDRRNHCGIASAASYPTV
* hit, by the source's call; ? = inconclusive; / = no result shown. Compounds with a hit are over-represented: about 2.5% of the library has one in this group of screens.

SMILES	HDAC3 inhib	PHOSPHO1 block	PfM18AAP inh-1	p97 ATPase inh	G6PDH counter	UBC9 SUMO inh	PfM18AAP inh-2	CTSL1 confirm
COc1ccc(C(CNC(=O)c2ccc(Br)o2)N2CCN(C)CC2)cc1 (centres undefined)	6	/	/	/	/	/	/	/
C/C(=N\Nc1ccc(C(=O)O)cc1)c1ccc(Br)cc1	9	29	32*	7	/	16	-22	5
Cc1ccc(NC(=S)NNc2ccc([N+](=O)[O-])cc2S(=O)(=O)Nc2ccccc2C(=O)O)cc1C	11	-14	59*	-2	6	22	-7	-5
COC(=O)c1sc(=S)n(-c2ccccc2OC)c1N	2	-122	4	5	22	22	/	/
OC1COC(OCC2OC(OCc3ccccc3)C(O)C(O)C2O)C(O)C1O (centres undefined)	2	-8	35*	1	14	8	-3	-9
Oc1ccc(O)c(/C(=N/Nc2ccccc2)c2ccccc2)c1	3	-91	45*	/	/	4	-80	-1
Cc1cccnc1Nc1nc(-c2ccc(O)cc2O)cs1	2	59	32*	3	21	-7	5	4
CCCCn1c(NC(=O)c2ccc(F)cc2)c(C#N)c2nc3ccccc3nc21	-15	/	/	/	/	/	/	/
O=C(NN=C1CCC(=NNC(=O)c2ccccn2)CC1)c1ccccn1	/	33	32*	2	9	12	-17	-1
NNc1nc(-c2ccccc2)c2cc(Br)ccc2n1	0	-7	35*	/	/	17	-6	5
S=c1[nH]nc(-c2cccnc2)n1C1CCCCC1	-7	6	26	1	-8	5	/	/
Cc1c(O)ccc(/C=N/Nc2ncccc2[N+](=O)[O-])c1O	-7	19	43*	/	/	-1	10	1
CCc1nnc(NC(=O)CSc2nnc(CNC(=O)c3ccc(OC)c(OC)c3)o2)s1	0	-118	42*	-1	0	27	-25	-4
Cc1ccc(C(=O)NC(=S)Nn2cnnc2)cc1	-2	8	84*	-6	-2	6	60*	-2
COc1cc(/C=N/Nc2ncc(C(F)(F)F)cc2Cl)cc(OC)c1O	9	-13	35*	-2	20	-4	31*	2
CCN1C(=O)[C@H]2[C@@H](c3ccc(-c4ccc(C(C)=O)cc4)c(OC)c3)N[C@@](Cc3ccccc3)(C(=O)OC)[C@H]2C1=O	2	/	/	/	/	/	/	/
Cc1ccc(-n2sc3ccccc3c2=O)cc1	52*	56	66*	0	-9	-33	76*	6
Cc1cccc(NC(=O)CCCn2cc([N+](=O)[O-])cn2)n1	-7	-14	-5	6	5	1	/	/
CC(=O)Nc1cccc(-c2cc(C)c3cc4c(cc3n2)OCO4)c1	/	18	6	/	/	8	/	/
Cc1cc2c(C)nc(N/N=C/c3ccc(F)cc3)nc2o1	8	-2	46*	8	-18	1	-49	0
O=C(NCCCN1CCOCC1)c1ccc2c(c1)N(Cc1c(F)cccc1Cl)C(=O)CS2	8	12	-1	/	/	4	/	/
CCN(C(=O)CCS(=O)(=O)c1ccc2c(c1)oc(=O)n2C)c1ccc(OC)cc1	0	23	-4	/	/	5	/	/
CC1C(=O)Nc2ccc(S(=O)(=O)N3CCN(c4cccc(C(F)(F)F)c4)CC3)cc2NC1=O (centres undefined)	16	24	1	/	/	6	/	/
Cc1ccc(C(=O)CSc2nc(N)cc(=O)[nH]2)cc1C	5	24	-11	/	/	16	/	/
CCC(/C=C1\Sc2ccc(OC)cc2N1CCO)=C\c1sc2ccc(OC)cc2[n+]1CCO	?	-5	34*	-10	3	-10	-4	4
CCOC(=O)CCc1c(C)n[nH]c1C	3	16	-5	8	8	-24	/	/
CC(=O)NC12CC3CC(C1)CC(C(=O)N1CCN(c4ncccn4)CC1)(C3)C2	-6	35	-3	/	/	6	/	/

Screening data from PubChem BioAssay.
